A selection: hits, their analogues and other compounds. The true share with any hit is near 2.7%.
Nrf2 inh – blocks Nrf2 signaling | A549 ARE-Fluc reporter, luciferase luminescence, 18-24 h | Potency, µM (highest dose often 46 µM), for inactives: top-dose activity change, negative = inhibition, actives largely listed as inhibitors | 360,000 compounds, 2.1% hits | AID 504444; also: potency is read from the fitted curve at half-maximal effect; % is scaled to controls: 0 for no effect and ±100 for the full control effect; nearly all actives have a fitted effect of over 60% in size
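Reporter: ARE-Fluc in A549. Exposure: 18-24 h, 37 °C, 5% CO2, 5% FBS OPTI-MEM. Readouts: fluorescent cytotoxicity (CellTiter-Fluor), then luminescent Nrf2 signal after BugLite.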
Nrf2 activator – activators of Nrf2 (ARE) signaling; Potency, µM (titrated, usually from 46.1 µM), for inactives: at the highest dose activation, most hits filed as activators; 410,000 compounds, 0.31% hits; AREc32 ARE-luciferase reporter (MCF7-derived line), luminescence, 24 h; also: potency is read from the fitted curve at half-maximal effect; % of control where 0% means no effect; nearly all actives have a fitted effect of over 65% in size
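Luminescent ARE reporter assay in AREc32_Fluc cells: overnight plating at 37 deg C, 24 hr compound incubation, Steady-Glo added, 30 min RT before reading.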
ALOX12 inh – ALOX12 (human) lipoxygenase inhibition. purified 12hLO, xylenol orange hydroperoxide absorbance. 580,000 compounds, 1.1% hits. AID 1671190. Potency, µM (top dose mostly 108 µM), without a hit: at the top dose activity change, negative = inhibition, usual class: inhibitors. P18054; also: potency is read from the fitted curve at half-maximal effect; % is scaled to controls: 0 for no effect and ±100 for the full control effect
Target sequence (P18054 whole entry, looked up): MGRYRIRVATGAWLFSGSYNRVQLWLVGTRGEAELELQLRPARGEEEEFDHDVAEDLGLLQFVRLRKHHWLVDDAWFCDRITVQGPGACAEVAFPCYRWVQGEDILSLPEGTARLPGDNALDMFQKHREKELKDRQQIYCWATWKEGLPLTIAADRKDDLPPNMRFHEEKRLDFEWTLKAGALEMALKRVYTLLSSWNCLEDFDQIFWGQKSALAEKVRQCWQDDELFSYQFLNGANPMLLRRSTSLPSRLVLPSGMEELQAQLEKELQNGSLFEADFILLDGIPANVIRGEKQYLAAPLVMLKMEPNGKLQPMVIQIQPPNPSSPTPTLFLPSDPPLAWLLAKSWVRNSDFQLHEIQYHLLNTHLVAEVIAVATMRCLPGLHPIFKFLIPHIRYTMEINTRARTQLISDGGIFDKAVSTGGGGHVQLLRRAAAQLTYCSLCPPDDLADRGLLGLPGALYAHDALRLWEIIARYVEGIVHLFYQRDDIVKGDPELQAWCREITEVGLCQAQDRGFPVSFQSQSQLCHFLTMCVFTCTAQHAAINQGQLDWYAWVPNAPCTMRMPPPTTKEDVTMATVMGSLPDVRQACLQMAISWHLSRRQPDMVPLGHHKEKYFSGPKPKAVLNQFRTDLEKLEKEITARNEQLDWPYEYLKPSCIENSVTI
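Purified human 12hLO at 150 nM in 25 mM Hepes, 0.01% Triton X-100, pH 7.0, preincubated 15 min at room temperature with compound. Reaction started with 40 uM arachidonic acid, 30 min at room temperature. Hydroperoxide measured by Fe-xylenol orange, 573/405 nm absorbance ratio.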
ERG Ets-DNA blk – blocks human ERG Ets domain binding to DNA; Potency, µM (doses to about 76.9 µM), without a hit: at the top dose FP activity, negative = inhibition, actives largely listed as inhibitors; fluorescence polarization, His-ERG Ets domain / labelled DNA; AID 624246; 370,000 compounds, 0.028% hits; active = well fitted inhibition curve with a large enough effect in the polarisation, with a control signal flat; inconclusive = small, poorly fitted or top-dose-only effect, or effect the other way, or a change in a side signal; inactive = no such curve, though single readings can be large or run the other way; the % refers to the polarisation;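 also: polarization taken with two DNA probes labelled with fluorescein and Texas red; potency is read from the fitted curve at half-maximal effect; % of control where 0% means no effect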
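His-tagged ERG Ets domain (1 uM in the protein solution; 300mM KCl, 50mM Tris-HCl, 1mM EDTA, 1mM DTT, pH 7.5) received compound, then a probe mix of 5 nM fluorescein-DNA and 100nM Texas-615-DNA. Fluorescence polarization was read for both dyes.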
LDHA block – LDHA (human) enzyme inhibition; purified LDHA, NADH/diaphorase-resazurin fluorescence; active compounds read low; activity change, % (values are at about 110 or 230 µM); 480,000 compounds, 0.15% hits; in the data active = activity change below about -30%; inconclusive = mostly about -25% to -30%;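 also: plate controls were DMSO wells for no effect and wells without enzyme for full effect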
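LDH5 2 nM; NADH 0.06 mM, pyruvate 0.2 mM; 200 mM Tris pH 7.4, EDTA, Tween-20; 5 min RT. Detection: diaphorase 0.133 mg/mL + resazurin 37 µM, fluorescence ex540/em590 at 0 and 20 min; normalized to enzyme-free and DMSO wells.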
A549 tox-1 – counter-screen for Nrf2 inhibitors: cytotoxicity in A549 cells; A549 ARE-Fluc cells, CellTiter-Fluor viability, 18-24 h; Potency, µM (highest dose often 46 µM), for inactives: top-dose activity change, negative = cytotoxicity, hits mostly inhibitors; 390,000 compounds, 0.16% hits; AID 504648; also: potency is read from the fitted curve at half-maximal effect; % is scaled to controls: 0 for no effect and ±100 for the full control effect
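Cytotoxicity counterscreen: CellTiter-Fluor fluorescence was measured in A549 ARE_Fluc cells after 18-24 h of compound exposure in a concentration series. The subsequent BugLite luminescent read reports ARE-luciferase activity.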
FLuc enzyme inh – counter-screen for Nrf2 inhibitors: firefly luciferase enzyme inhibition; shares compounds with Nrf2 inh; Potency, µM (doses to about 57.5 µM), inactives show at the top dose activity change, negative = inhibition, most hits filed as inhibitors; purified firefly luciferase, luminescence inhibition; 1,400 compounds, 4% hits; AID 720522; also: potency is read from the fitted curve at half-maximal effect; % is scaled to controls: 0 for no effect and ±100 for the full control effect; nearly all actives have a fitted effect of over 65% in size
A549 tox-2 – A549 cytotoxicity, Nrf2 inhibitor counterscreen; shares compounds with Nrf2 inh; A549 ARE-Fluc cells, cytotoxicity counterscreen; Potency, µM (highest dose often 46.1 µM), without a hit: at the top dose activity change, negative = cytotoxicity, usual class: inhibitors; 1,400 compounds, 2% hits;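 also: potency is read from the fitted curve at half-maximal effect; cells exposed to compounds for 18 to 24 hours; % is scaled to controls: 0 for no effect and ±100 for the full control effect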
Nrf2 ARE inh – Nrf2 inhibition confirmed, A549 ARE-luciferase | shares compounds with Nrf2 inh | A549 ARE-firefly luciferase reporter, luminescence | 1,400 compounds, 74% hits | Potency, µM (top dose mostly 46.1 µM), inactives show at the highest dose activity change, negative = inhibition, most hits filed as inhibitors | AID 720524; also: potency is read from the fitted curve at half-maximal effect; % is scaled to controls: 0 for no effect and ±100 for the full control effect; nearly all actives have a fitted effect of over 65% in size
The depositor's hits bear a star; [ ] = another dose, or the depositor's remark. Unless noted, calls follow the shape of the dose curve; as a rule, active = well fitted curve in the direction sought with a large enough effect; inconclusive = small, poorly fitted or top-dose-only effect, or another doubt; inactive = no such curve, though single readings can be large; an effect the other way counts as inactive or inconclusive.

How did CN1CCN(c2oc(-c3ccccc3F)nc2S(=O)(=O)c2ccc3c(c2)OCCO3)CC1 do in these assays?
ALOX12 inh: inconclusive; LDHA block: 0

How did COc1nc2ccccc2nc1CCC(=O)N[C@H]1COC[C@H]1Cc1cc(C)no1 do in these assays?
ALOX12 inh: 26%

Results for COc1cc(NS(=O)(=O)c2ccc(-c3cc(C)no3)cc2)cc(OC)c1 ?
Nrf2 inh: 6.5µM*; Nrf2 activator: 1%; ALOX12 inh: -7%; ERG Ets-DNA blk: 4%; LDHA block: -6; A549 tox-1: -4%; FLuc enzyme inh: -2%; A549 tox-2: -19%; Nrf2 ARE inh: 16µM*

How did CN1/C(=C/c2cc[n+](C)c3ccccc23)C=Cc2ccccc21 do in these assays?
Nrf2 inh: 1.2µM*; Nrf2 activator: 0%; ERG Ets-DNA blk: 49%; LDHA block: 0; A549 tox-1: 21µM*; FLuc enzyme inh: inconclusive; A549 tox-2: inconclusive; Nrf2 ARE inh: 6.5µM*

How did O=S(=O)(c1ccccc1)N1CCC(O)(CSc2ccc(F)cc2)CC1 do in these assays?
Nrf2 inh: 4.1µM*; Nrf2 activator: 0%; ALOX12 inh: -8%; ERG Ets-DNA blk: -5%; LDHA block: -4; A549 tox-1: inconclusive; FLuc enzyme inh: 0%; A549 tox-2: -7%; Nrf2 ARE inh: 6.5µM*

How did CCCc1cc(C(=O)Nc2c(C)nn(Cc3ccc(C)cc3)c2C)no1 do in these assays?
Nrf2 inh: inconclusive; Nrf2 activator: 4%; ALOX12 inh: -27%; ERG Ets-DNA blk: -6%; LDHA block: -7; A549 tox-1: -3%

Results for CCN(Cc1nc2cc(Cl)ccc2c(=O)[nH]1)C(=O)CNC(=O)c1ccc(F)cc1 ?
ALOX12 inh: 7%; LDHA block: 1

How did C/C(=N\Nc1ccc2nncn2n1)c1ccccn1 do in these assays?
Nrf2 inh: 3.7µM*; Nrf2 activator: 0%; ALOX12 inh: inactive; ERG Ets-DNA blk: -4%; LDHA block: -3; A549 tox-1: -27%; FLuc enzyme inh: -17%; A549 tox-2: -9%; Nrf2 ARE inh: 2.6µM*

What do the screens show for `Cc1ccc(S(=O)(=O)Nc2ccc(Nc3nccn4c(-c5ccccc5Oc5ccccc5)cnc34)cc2)cc1`?
Nrf2 activator: 0%; ALOX12 inh: inconclusive; LDHA block: -10

How did COC(=O)c1ccc(CNC(=O)NOCc2ccccc2)cc1 do in these assays?
ALOX12 inh: inconclusive; LDHA block: -4

What do the screens show for `CCCCCCCCCCCCCCCC[n+]1ccc(/C=C/c2c[nH]c3ccccc23)cc1`?
FLuc enzyme inh: inconclusive; A549 tox-2: inconclusive; Nrf2 ARE inh: 7.3µM*

Results for Fc1ccc(/C=N/NC(=S)NCc2ccccc2)cc1F ?
ALOX12 inh: inconclusive; LDHA block: 1
